Among all 5,500 compounds or so, about 2,000 (36%) were called active. Inconclusive results (about 18%) are left out. Rule as the data show it: active = normalized growth mostly below about 0.91 (no sharp cut-off); inconclusive = no clear call, values can overlap the other calls; inactive = mostly above about 0.92. Some of the results follow.
Test: chemical genetic growth profiling, strain panel (AID 1159580);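 also: tested at 20 µM; growth read once vehicle control cultures reached saturation at 30 °C; 1 = growth at the plate median or of vehicle wells; lower values mean less growth of the strain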
Conditions: S. cerevisiae deletion strains, growth OD

Measured: normalized growth

CC(=O)O[C@H]1CC[C@@]2(C)C(=CCC3C2CC[C@]2(C)C(=O)CCC32)C1 (some centres undefined)
active: locus YLR039C, strain RIC1, stronger effect = lower value 0.403 | locus YLR262C, strain YPT6 (second series), stronger effect = lower value 0.514 | locus YLR262C, strain YPT6, stronger effect = lower value 0.413 | locus YLR320W, strain mms22, stronger effect = lower value 0.846 | locus YLR330W, strain CHS5, stronger effect = lower value 0.814 | locus YLR342W, strain FKS1 (second series), stronger effect = lower value 0.742 | locus YLR418C, strain cdc73, stronger effect = lower value 0.698 | locus YML032C, strain rad52, stronger effect = lower value 0.866 | locus YMR223W, strain ubp8, stronger effect = lower value 0.878 | locus YNL071W, strain lat1, stronger effect = lower value 0.758 | locus YNL233W, strain BNI4, stronger effect = lower value 0.724 | locus YNL298W, strain CLA4, stronger effect = lower value 0.859 | locus YNL307C, strain MCK1, stronger effect = lower value 0.516 | locus YNR052C, strain pop2, stronger effect = lower value 0.85 | locus YOL147C, strain pex11, stronger effect = lower value 0.92 | locus YOR184W, strain ser1, stronger effect = lower value 0.477 | locus YPL055C, strain LGE1, stronger effect = lower value 0.594 | locus YPL078C, strain atp4, stronger effect = lower value 0.891 | locus YPL106C, strain sse1, stronger effect = lower value 1.22 [resistant] | strain wtn01, stronger effect = lower value 0.848
inactive: locus YJR043C, strain POL32, stronger effect = lower value 0.857 | locus YJR075W, strain HOC1, stronger effect = lower value 0.887 | locus YKL009W, strain mrt4, stronger effect = lower value 0.938 | locus YKL068W, stronger effect = lower value 1.03 | locus YKL085W, strain MDH1 (second series), stronger effect = lower value 0.964 | locus YKL085W, strain MDH1, stronger effect = lower value 0.964 | locus YKL160W, strain elf1, stronger effect = lower value 0.906 | locus YKL190W, strain CNB1, stronger effect = lower value 0.945 | locus YKR001C, strain vps1, stronger effect = lower value 0.961 | locus YKR026C, strain gcn3, stronger effect = lower value 1.05 | locus YKR091W, strain srl3, stronger effect = lower value 1.03 | locus YLL001W, strain dnm1, stronger effect = lower value 0.918 | locus YLL026W, stronger effect = lower value 1.02 | locus YLL041C, strain sdh2, stronger effect = lower value 1.03 | locus YLR027C, strain aat2, stronger effect = lower value 0.954 | locus YLR058C, strain SHM2, stronger effect = lower value 0.892 | locus YLR102C, strain apc9, stronger effect = lower value 1.04 | locus YLR221C, strain rsa3, stronger effect = lower value 0.966 | locus YLR258W, strain gsy2, stronger effect = lower value 0.952 | locus YLR268W, strain sec22, stronger effect = lower value 0.887 | locus YLR342W, strain FKS1, stronger effect = lower value 0.976 | locus YLR357W, strain rsc2, stronger effect = lower value 1.1 | locus YLR370C, strain arc18, stronger effect = lower value 1.01 | locus YLR371W, strain rom2, stronger effect = lower value 1.02 | locus YLR384C, strain iki3, stronger effect = lower value 1.03 | locus YML016C, strain PPZ1, stronger effect = lower value 0.947 | locus YML120C, strain ndi1, stronger effect = lower value 0.928 | locus YML124C, strain tub3, stronger effect = lower value 1.03 | locus YMR058W, strain fet3, stronger effect = lower value 0.988 | locus YMR078C, strain ctf18, stronger effect = lower value 1.01 | locus YMR125W, strain sto1, stronger effect = lower value 1.05 | locus YMR129W, stronger effect = lower value 1.03 | locus YMR205C, strain PFK2, stronger effect = lower value 0.876 | locus YMR231W, strain pep5, stronger effect = lower value 1.01 | locus YMR263W, strain SAP30, stronger effect = lower value 0.943 | locus YMR307W, strain GAS1, stronger effect = lower value 0.865 | locus YNL067W, strain RPL9B, stronger effect = lower value 0.887 | locus YNL209W, strain ssb2, stronger effect = lower value 0.942 | locus YNL248C, strain rpa49, stronger effect = lower value 0.98 | locus YNL250W, strain rad50, stronger effect = lower value 0.914 | locus YNL271C, strain bni1, stronger effect = lower value 0.965 | locus YNL322C, strain KRE1 (second series), stronger effect = lower value 1.04 | locus YNR049C, strain mso1, stronger effect = lower value 1.04 | locus YOL012C, strain htz1 1.72 | locus YOR001W, strain rrp6, stronger effect = lower value 0.969 | locus YOR061W, strain CKA2, stronger effect = lower value 0.89 | locus YOR069W, strain VPS5, stronger effect = lower value 0.988 | locus YOR070C, strain gyp1, stronger effect = lower value 0.937 | locus YOR080W, strain dia2, stronger effect = lower value 1 | locus YOR083W, strain WHI5, stronger effect = lower value 0.903 | locus YOR106W, strain vam3, stronger effect = lower value 0.883 | locus YOR136W, strain idh2, stronger effect = lower value 0.95 | locus YOR144C, strain elg1, stronger effect = lower value 0.989 | locus YOR265W, strain rbl2, stronger effect = lower value 0.973 | locus YOR270C, strain vph1, stronger effect = lower value 1.05 | locus YOR290C, strain snf2, stronger effect = lower value 0.881 | locus YOR316C, strain cot1, stronger effect = lower value 1.02 | locus YPL051W, strain arl3, stronger effect = lower value 0.953 | locus YPL240C, strain hsp82, stronger effect = lower value 0.983 | locus YPL241C, strain CIN2, stronger effect = lower value 1 | locus YPR119W, strain clb2, stronger effect = lower value 1.04 | locus YPR141C, strain kar3, stronger effect = lower value 1.04 | locus YPR163C, strain tif3, stronger effect = lower value 0.941 | locus YPR167C, strain met16, stronger effect = lower value 0.97

Reference: PubChem BioAssay AID1159580 (chemical genetic matrix, 2015)
